Rows were chosen to be rich in hits. Some 19% of all compounds tested hit in one or more screens of this group.
DT40 TDP1 CPT = qHTS for Inhibitors of human tyrosyl-DNA phosphodiesterase 1 (TDP1): qHTS in cells in presence of CPT; AID 686979, 2013; Potency, µM (series often up to 46.2 µM), inactives show at the highest dose activity change, negative = growth inhibition, most hits filed as inhibitors; chicken DT40 Tdp1-/-;hTDP1 cells + 20 nM CPT, ATP luminescence, 48 h; 12% of 420,000 active; note: nearly all actives have a fitted effect of over 55% in size
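Chicken DT40 Tdp1-/- cells complemented with human TDP1, 400 cells/well, exposed to compounds plus 20 nM camptothecin for at least 48 h at 37 C; viability read as ATP content by CellTiter-Glo luminescence.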
KB-V1 MDR tox = qHTS assay for MDR1-selective chemotherapeutics: Primary screen using the drug-selected MDR subline cells KB-V1; 3.4% of 400,000 active; KB-V1 MDR cells viability, CellTiter-Glo, 72 h; Potency, µM (series often up to 46.1 µM), actives largely listed as cytotoxic; note: nearly all actives have a fitted effect of over 60% in size
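KB-V1, DMEM (no phenol red) + 10% FBS; cpd pin-transferred, titration series; 72 h, 37 degrees C; CellTiter-Glo, luminescence. Data normalized, curve-fit.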
KB-3-1 tox = qHTS assay for MDR1-selective chemotherapeutics: Primary screen using the parental adenocarcinoma cell KB-3-1 | KB-3-1 viability, CellTiter-Glo ATP luminescence, 72 h | Potency, µM (top dose mostly 46.1 µM), hits mostly cytotoxic | 1.4% of 400,000 active; note: nearly all actives have a fitted effect of over 60% in size
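72 h, 37 °C compound treatment of KB-3-1 parental cells; CellTiter-Glo added, 10 min, luminescence read. Data corrected against DMSO-only plates and normalized before curve fitting.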
HT1080-NT tox = qHTS for induction of synthetic lethality in tumor cells producing 2HG: qHTS for the HT-1080-NT fibrosarcoma cell line. HT-1080-NT fibrosarcoma viability, CellTiter-Glo ATP luminescence, 48 h. Potency, µM (doses to about 46.1 µM), inactives show at the highest dose activity, negative = less viability, usual class: cytotoxic. 1.6% of 360,000 active. AID 686970, 2013;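 note: NT is the 2HG producing partner of a matched IDH1 knockdown line; 0% = DMSO-treated cells and -100% = media-only wells without cells; nearly all actives have a fitted effect of over 55% in size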
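Viability of the 2HG-overproducing fibrosarcoma line after 48 hours of compound exposure at 37 degrees C was determined by luminescence with CellTiter-Glo, and concentration-effect curves were then fitted and categorized.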
HT1080 IDH1KD tx = qHTS for induction of synthetic lethality in tumor cells producing 2HG: qHTS for the HT-1080-IDH1KD cell line; HT-1080 IDH1 knockdown viability, ATP luminescence, 48 h; Potency, µM (highest dose often 46.1 µM), without a hit: top-dose activity, negative = toxicity, usual class: cytotoxic; 2% of 360,000 active; AID 686971, 2013;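 note: 0% = DMSO wells and -100% = cell-free medium wells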
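Cytotoxicity counter-line: IDH1KD HT-1080, 48 h, CellTiter-Glo. Curves classed by r2, magnitude and activity.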
TDP1 cell noCPT = qHTS for Inhibitors of human tyrosyl-DNA phosphodiesterase 1 (TDP1): qHTS in cells in absence of CPT. 15% of 420,000 active. DT40 Tdp1-/- hTDP1 cells, no CPT, ATP luminescence, 48 h. Potency, µM (series often up to 46.2 µM), for inactives: top-dose activity change, negative = growth inhibition, usual class: inhibitors; note: nearly all actives have a fitted effect of over 55% in size
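Stably hTDP1-transfected Tdp1-null chicken DT40 cells were treated with library compounds minus camptothecin and grown for at least 48 hr at 37 °C, after which cellular ATP was quantified by luminescence.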
Starred values were filed as active, the others as inactive; [ ] = dose if it differs, or a comment. Calls come from the whole dose curve; as a rule, active = well fitted curve in the direction sought with a large enough effect; inconclusive = small, poorly fitted or top-dose-only effect, or another doubt; inactive = no such curve, though single readings can be large; an effect the other way counts as inactive or inconclusive. Unless noted, % is set by controls: 0 for no effect and ±100 for the full control effect; potency is the fitted concentration of half-maximal effect.

For CCCNC(=O)C(Cc1ccc(C(F)(F)P(=O)(OCC)OCC)cc1)NC(=O)c1ccc(C#N)cc1 (centres undefined) the results were DT40 TDP1 CPT inconclusive, KB-V1 MDR tox inactive, KB-3-1 tox inactive, HT1080-NT tox -1%, HT1080 IDH1KD tx -1% and TDP1 cell noCPT -29%.
`Cc1onc(-c2ccccc2)c1C(=O)O/N=C(\N)c1ccc([N+](=O)[O-])o1` gave DT40 TDP1 CPT 16µM*, KB-V1 MDR tox inconclusive, KB-3-1 tox inconclusive, HT1080-NT tox inconclusive, HT1080 IDH1KD tx -25% and TDP1 cell noCPT 15µM*.
OC1(c2cccnc2)CCN(Cc2ccc3c(c2)CN(Cc2cccc(C(F)(F)F)c2)CCO3)CC1 was read as DT40 TDP1 CPT -22%[9.04 µM] and TDP1 cell noCPT 26µM*.
COCCOC(=O)c1c(C)oc2ccc(OC(=O)c3c(OC)cccc3OC)cc12 was read as DT40 TDP1 CPT inconclusive, KB-V1 MDR tox inconclusive, KB-3-1 tox inactive, HT1080-NT tox 12%, HT1080 IDH1KD tx 18% and TDP1 cell noCPT 16µM*.
For O=c1oc2ccccc2nc1/C=C(\O)c1ccc(Br)cc1 the results were DT40 TDP1 CPT inconclusive, KB-V1 MDR tox inactive, KB-3-1 tox inactive, HT1080-NT tox -7%, HT1080 IDH1KD tx -4% and TDP1 cell noCPT inconclusive.
`CCCn1nc(C(=O)Nc2ccc3nc(N4CCOCC4)sc3c2)ccc1=O` gave DT40 TDP1 CPT 9.2µM*, KB-V1 MDR tox inconclusive, KB-3-1 tox inactive, HT1080-NT tox inconclusive, HT1080 IDH1KD tx inconclusive and TDP1 cell noCPT 10µM*.
Screening CCOc1ccc2[nH]c(=O)c(CN(Cc3ccc(C)cc3)C(=O)N3CCCC3)cc2c1 returned DT40 TDP1 CPT inconclusive, KB-V1 MDR tox inconclusive, KB-3-1 tox inactive, HT1080-NT tox 6%, HT1080 IDH1KD tx 7% and TDP1 cell noCPT 21µM*.
O=C(Nc1cccc([N+](=O)[O-])c1)C1COc2ccccc2O1 (centres undefined) was read as DT40 TDP1 CPT -12%, KB-V1 MDR tox inactive, KB-3-1 tox inactive, HT1080-NT tox 2%, HT1080 IDH1KD tx 5% and TDP1 cell noCPT inconclusive.
For CC(C)Oc1cccc(C(=O)C2CCCN(C(=O)c3ccc4c(c3)OCO4)C2)c1 (centres undefined) the results were DT40 TDP1 CPT inconclusive, KB-V1 MDR tox inactive, KB-3-1 tox inactive, HT1080-NT tox 3%, HT1080 IDH1KD tx -1% and TDP1 cell noCPT inconclusive.
O=C(c1nc2ccc(Cl)cn2c1CN1CCC[C@H]1CO)N1CCc2ccccc2C1 was read as DT40 TDP1 CPT -24%, KB-V1 MDR tox inconclusive, KB-3-1 tox inactive, HT1080-NT tox -2%, HT1080 IDH1KD tx -3% and TDP1 cell noCPT inconclusive.
For CC(C)c1ccc(N2C(=O)CS(=O)(=O)C23C(=O)N(Cc2cccc(F)c2)c2ccccc23)cc1 (centres undefined) the results were DT40 TDP1 CPT inconclusive, KB-V1 MDR tox inactive, KB-3-1 tox inactive and TDP1 cell noCPT inconclusive.
Screening Cc1cc(Cl)ccc1OCCCC(=O)Nc1cccnc1 returned DT40 TDP1 CPT 15µM*, KB-V1 MDR tox inactive, KB-3-1 tox inactive, HT1080-NT tox -8%, HT1080 IDH1KD tx -18% and TDP1 cell noCPT 23µM*.
For Cc1ccc(-n2nnnc2SCC(=O)NCC2(N3CCCCC3)CCCCC2)c(C)c1 the results were DT40 TDP1 CPT -23%, KB-V1 MDR tox inactive, KB-3-1 tox inconclusive, HT1080-NT tox -24%, HT1080 IDH1KD tx -15% and TDP1 cell noCPT -10%.
For COc1cccc(C2CC(=O)Nc3cc4c(cc32)OCCO4)c1OC(C)C (centres undefined) the results were DT40 TDP1 CPT inconclusive, KB-V1 MDR tox inconclusive, KB-3-1 tox inconclusive, HT1080-NT tox -9%, HT1080 IDH1KD tx -20% and TDP1 cell noCPT inconclusive.
`COc1ccc(C(O)c2nc(-c3ccc(N(C)C)cc3)cs2)cc1` (centres undefined) gave DT40 TDP1 CPT inconclusive, KB-V1 MDR tox inconclusive, KB-3-1 tox inconclusive, HT1080-NT tox inconclusive, HT1080 IDH1KD tx -26% and TDP1 cell noCPT 18µM*.
`Cc1ccc(-c2nc(CS(=O)CC(=O)N3CCN(c4ccccc4)CC3)c(C)o2)cc1` (centres undefined) gave DT40 TDP1 CPT 23µM*, KB-V1 MDR tox inactive, KB-3-1 tox inconclusive, HT1080-NT tox -16%, HT1080 IDH1KD tx -5% and TDP1 cell noCPT 15µM*.
For C[C@@H]1C(=O)CC2C(C)(C)CCC[C@]2(C)[C@@]1(O)CCc1ccoc1 (some centres undefined) the results were DT40 TDP1 CPT -14%[9.04 µM] and TDP1 cell noCPT -10%[9.04 µM].
`Fc1ccc(NC(=S)NCc2cccnc2)cc1` gave DT40 TDP1 CPT 18%, KB-V1 MDR tox inactive, KB-3-1 tox inactive, HT1080-NT tox 16%, HT1080 IDH1KD tx 27% and TDP1 cell noCPT -4%.
For O=C(NCC1CC1)c1onc(CSc2nc3ccccc3[nH]2)c1C(=O)NCC1CC1 the results were DT40 TDP1 CPT 21µM*, KB-V1 MDR tox inactive, KB-3-1 tox inactive, HT1080-NT tox 0%, HT1080 IDH1KD tx 0% and TDP1 cell noCPT inconclusive.
Cn1c(C=O)c(-c2ccc3c(c2)OCCO3)c2ccccc21 was read as DT40 TDP1 CPT inconclusive, KB-V1 MDR tox inactive, KB-3-1 tox inactive, HT1080-NT tox -10%, HT1080 IDH1KD tx -1% and TDP1 cell noCPT 18µM*.
For CC(NC(=O)OC(C)(C)C)C(=O)NC(CCC(=O)OCc1ccccc1)C(N)=O (centres undefined) the results were DT40 TDP1 CPT -28%, KB-V1 MDR tox inactive, KB-3-1 tox inactive, HT1080-NT tox -1%, HT1080 IDH1KD tx -2% and TDP1 cell noCPT 29µM*.
O=C(Nc1cc(Br)ccc1O)c1cnn2c(C(F)F)cc(C3CC3)nc12 was read as DT40 TDP1 CPT -13%, KB-V1 MDR tox inactive, KB-3-1 tox inactive, HT1080-NT tox -10%, HT1080 IDH1KD tx -11% and TDP1 cell noCPT 16µM*.
COCC(=O)Nc1cc(C(=O)N2CCCC2c2nccs2)c2c(c1)nc(-c1ccncc1)n2C (centres undefined) was read as DT40 TDP1 CPT 22% and TDP1 cell noCPT -15%.
For CCOc1cc(N2CCOCC2)c(OCC)cc1NC(=O)c1ccccc1N1CCCC1=O the results were DT40 TDP1 CPT inconclusive, KB-V1 MDR tox inactive, KB-3-1 tox inactive, HT1080-NT tox 10%, HT1080 IDH1KD tx 14% and TDP1 cell noCPT inconclusive.
